Experimental data: PubChem BioAssay (Tox21)
A number with no mark means an inactive call. Inconclusive results are not listed. Where a call stands in place of a potency, no number is given. The source made the active and inactive calls. Unless noted, calls come from the whole dose curve; as a rule, active = well fitted curve in the direction sought with a large enough effect in the repeat runs; inconclusive = weak or mixed curves; inactive = no such curve, though single readings can be large; an effect the other way counts as inactive or inconclusive.

Columns and labels:
[1] = qHTS assay to identify small molecule antagonists of the estrogen receptor alpha (ER-alpha) signaling pathway using the BG1 cell line in the presence of 0.1 nM 17-beta-estradiol - cell viability counter screen (AID 1259241); note: nearly all actives have a fitted effect of over 40% in size
How it was run: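 VM7Luc4E2, 4,000 cells/well, phenol red-free medium + 10% charcoal-stripped FBS; 24 hr plating; cpd + 0.1 nM E2 final, 22 hr 37C/5% CO2; CellTiter-Fluor 30 min, fluorescence.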

[2] = qHTS assay to identify small molecule antagonists of the androgen receptor (AR) signaling pathway using the MDA cell line in the presence of 0.5 nM R1881 - cell viability counter screen (AID 1259242); note: nearly all actives have a fitted effect of over 45% in size
How it was run: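 Fluorescence from CellTiter-Fluor, which reports protease activity of live cells, was read 30 min after reagent addition to MDA-kb2 cells that had been incubated 16 hr with compound and 0.5 nM R1881.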

[3] = qHTS assay to identify small molecule HDAC inhibitors (AID 1259364); note: top concentration of the series differs between compounds; nearly all actives have a fitted effect of over 45% in size
How it was run: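 Endogenous HDAC class I/II activity was measured in wild-type HCT-116 cells by HDAC-Glo luminescence after 2 h compound treatment.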

[4] = qHTS assay to identify small molecule HDAC inhibitors - cell viability counter screen (AID 1259365); note: series mostly up to about 92 µM; nearly all actives have a fitted effect of over 50% in size
How it was run: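 Luminescence from CellTiter-Glo, developed 30min at room temperature, reports viability of wild-type HCT-116 cells treated 2hr with compounds at 37 C and 5% CO2 after overnight plating.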

[5] = qHTS assay to identify small molecule antagonists of the sonic hedgehog signaling (Shh) pathway - cell viability counter screen (AID 1259367); note: nearly all actives have a fitted effect of over 55% in size
How it was run: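 Cells: 3T3 Gli1-Luc, 2,000/well, 4 hr pre-incubation. Compounds in DMSO, then conditioned medium. Incubation 24 hr, 37C, 5% CO2. CellTiter-Fluor at 23 hr, 1 hr, fluorescence.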

[6] = qHTS assay to identify small molecule agonists of the sonic hedgehog signaling (Shh) pathway (AID 1259368; calls by dose curve;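 note: NIH/3T3-derived 3T3Gli1-Luc cells carrying a stable Gli1-driven firefly luciferase reporter; series mostly up to about 92 µM; nearly all actives have a fitted effect of over 15% in size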)
How it was run: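 Luminescent signal was taken as a measure of Gli1-controlled luciferase expression in stably transfected NIH/3T3-derived cells that had been treated for 24 hr with compounds delivered in DMSO.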

[7] = qHTS assay to identify small molecule agonists of the sonic hedgehog signaling (Shh) pathway - cell viability counter screen (AID 1259366); note: nearly all actives have a fitted effect of over 50% in size; note: potency is the fitted concentration of half-maximal effect
How it was run: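 Cytotoxicity counter screen run in the same wells as the Shh reporter assay. NIH/3T3 cells carrying a Gli1 response element–driven luciferase were treated with DMSO-dissolved compounds for 24hr, and live-cell protease activity was measured with CellTiter-Fluor.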

[8] = qHTS assay to identify small molecule phospholipidosis (PLD) inducers (AID 1259344; active = well fitted curve in the direction sought with a large enough effect; an effect the other way counts as inactive or inconclusive)
How it was run: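 Phospholipidosis is scored by imaging LipidTOX-stained pits in HepG2 cells exposed to compound for 24 h at 37 C; pit counts and integrated intensities per well and per cell serve as outputs.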

[9] = target: Estrogen receptor (Homo sapiens) (UniProt P03372); assay: qHTS assay to identify small molecule antagonists of the estrogen receptor alpha (ER-alpha) signaling pathway using the BG1 cell line in the presence of 0.1 nM 17-beta-estradiol (AID 1259244); note: nearly all actives have a fitted effect of over 50% in size
Chain of Estrogen receptor (Homo sapiens) (P03372 whole entry, looked up): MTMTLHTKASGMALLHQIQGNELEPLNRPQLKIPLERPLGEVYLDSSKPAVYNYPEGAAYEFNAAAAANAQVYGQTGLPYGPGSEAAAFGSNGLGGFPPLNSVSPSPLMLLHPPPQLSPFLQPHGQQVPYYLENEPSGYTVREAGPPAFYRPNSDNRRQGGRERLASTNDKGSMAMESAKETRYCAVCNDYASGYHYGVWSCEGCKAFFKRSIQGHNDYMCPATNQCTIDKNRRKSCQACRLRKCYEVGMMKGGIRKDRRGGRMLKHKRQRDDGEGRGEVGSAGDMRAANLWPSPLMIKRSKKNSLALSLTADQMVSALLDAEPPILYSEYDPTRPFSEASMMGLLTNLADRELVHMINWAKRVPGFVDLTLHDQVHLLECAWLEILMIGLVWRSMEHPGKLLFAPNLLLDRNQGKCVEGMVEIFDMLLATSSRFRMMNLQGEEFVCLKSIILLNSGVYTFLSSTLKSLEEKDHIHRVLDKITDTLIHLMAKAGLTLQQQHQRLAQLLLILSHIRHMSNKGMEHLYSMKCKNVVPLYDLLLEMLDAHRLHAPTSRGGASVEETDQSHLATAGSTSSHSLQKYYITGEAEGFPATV
How it was run: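 Quantitative high-throughput screen in VM7Luc4E2 cells: compound plus 0.1 nM E2 (final), 22 h, 37C, 5% CO2; ONE-Glo added, 30 min room temperature, luminescence measured.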

## CCCCCCCCC=O
[1]
  outcome: inactive
[2]
  outcome: inactive
[3]
  Potency: inactive
[4]
  outcome: inactive
[5]
  outcome: inactive
[6]
  Potency: inactive

## Cc1ccc(N)cc1[N+](=O)[O-]
[1]
  outcome: inactive
[2]
  outcome: inactive
[3]
  Potency: inactive
[4]
  outcome: inactive
[7]
  Potency: inactive
[5]
  outcome: inactive
[6]
  Potency: inactive

## COC(=O)c1ccc(C(=O)OC)c(C(=O)OC)c1
[1]
  outcome: inactive
[2]
  outcome: inactive
[3]
  Potency: inactive
[4]
  outcome: inactive
[7]
  Potency: inactive
[5]
  outcome: inactive
[6]
  Potency: inactive

## c1cc(CN2CCCCC2)cc(OCCCNc2nc3ccccc3s2)c1
[1]
  outcome: inactive
[8]
  Potency: inactive
[3]
  Potency: inactive
[4]
  outcome: inactive
[6]
  Potency: inactive

## N[C@@H](CS)C(=O)O
[1]
  outcome: inactive
[2]
  outcome: inactive
[4]
  outcome: inactive
[7]
  Potency: inactive
[5]
  outcome: inactive
[6]
  Potency: inactive

## CSc1nc(NC2CC2)nc(NC(C)(C)C)n1
[1]
  outcome: inactive
[2]
  outcome: inactive
[3]
  Potency: inactive
[4]
  outcome: inactive
[6]
  Potency: inactive

## CC(O)CN(CCCN(C)C)CCCN(C)C (centres undefined)
[1]
  outcome: inactive
[2]
  outcome: inactive
[3]
  Potency: inactive
[4]
  outcome: inactive
[7]
  Potency: inactive
[6]
  Potency: inactive

## C=CC(=O)OCCCCCC
[1]
  outcome: inactive
[2]
  outcome: inactive
[4]
  outcome: inactive
[7]
  Potency: inactive
[5]
  outcome: inactive
[6]
  Potency: inactive

## CCO[Si](CCCN=C=O)(OCC)OCC
[2]
  outcome: inactive
[3]
  Potency: inactive
[4]
  outcome: inactive
[7]
  Potency: inactive
[5]
  outcome: inactive
[6]
  Potency: inactive

## CCCCCCCCCCCCCCC
[1]
  outcome: inactive
[2]
  outcome: inactive
[3]
  Potency: inactive
[4]
  outcome: inactive
[7]
  Potency: inactive
[6]
  Potency: inactive

## C#CC(O)CCCCC (centres undefined)
[1]
  outcome: inactive
[2]
  outcome: inactive
[3]
  Potency: inactive
[4]
  outcome: inactive
[7]
  Potency: inactive
[5]
  outcome: inactive
[6]
  Potency: inactive

## O=C(O)CCNC(=O)c1ccc(N=Nc2ccc(O)c(C(=O)O)c2)cc1
[2]
  outcome: inactive
[9]
  outcome: inactive
[8]
  Potency: inactive
[3]
  Potency: inactive
[4]
  outcome: inactive
[5]
  outcome: inactive
[6]
  Potency: inactive

## CCCC=O
[1]
  outcome: inactive
[2]
  outcome: inactive
[4]
  outcome: inactive
[7]
  Potency: inactive
[5]
  outcome: inactive
[6]
  Potency: inactive

## CCCCCCCCCCC1CO1 (centres undefined)
[1]
  outcome: inactive
[2]
  outcome: inactive
[3]
  Potency: inactive
[4]
  outcome: inactive
[7]
  Potency: inactive
[5]
  outcome: inactive
[6]
  Potency: inactive

## CN(C)C(=O)C(CCN1CCC(O)(c2ccc(Cl)cc2)CC1)(c1ccccc1)c1ccccc1
[3]
  Potency: inactive
[4]
  outcome: inactive
[7]
  Potency: 16.8 µM (active)
[6]
  Potency: inactive

## CC(C=O)Cc1ccc(C(C)C)cc1 (centres undefined)
[1]
  outcome: inactive
[2]
  outcome: inactive
[3]
  Potency: inactive
[4]
  outcome: inactive
[7]
  Potency: inactive
[6]
  Potency: inactive

## CO[Si](OC)(OC)OC
[1]
  outcome: inactive
[2]
  outcome: inactive
[3]
  Potency: inactive
[4]
  outcome: inactive
[5]
  outcome: inactive
[6]
  Potency: inactive

## N#CC1(O)CCCCC1
[1]
  outcome: inactive
[2]
  outcome: inactive
[3]
  Potency: inactive
[4]
  outcome: inactive
[6]
  Potency: inactive

## CCCCC=O
[1]
  outcome: inactive
[2]
  outcome: inactive
[3]
  Potency: inactive
[4]
  outcome: inactive
[7]
  Potency: inactive
[5]
  outcome: inactive
[6]
  Potency: inactive

## CCCc1ccccc1O
[1]
  outcome: inactive
[2]
  outcome: inactive
[3]
  Potency: inactive
[4]
  outcome: inactive
[7]
  Potency: inactive
[5]
  outcome: inactive
[6]
  Potency: inactive

## COc1cccc(OC)c1
[1]
  outcome: inactive
[2]
  outcome: inactive
[3]
  Potency: inactive
[4]
  outcome: inactive
[7]
  Potency: inactive
[6]
  Potency: inactive

## COc1cc(C)cc(O)c1
[1]
  outcome: inactive
[2]
  outcome: inactive
[3]
  Potency: inactive
[4]
  outcome: inactive
[7]
  Potency: inactive
[5]
  outcome: inactive
[6]
  Potency: inactive

## CC(CCO)CCCC(C)(C)O (centres undefined)
[1]
  outcome: inactive
[2]
  outcome: inactive
[3]
  Potency: inactive
[4]
  outcome: inactive
[7]
  Potency: inactive
[5]
  outcome: inactive
[6]
  Potency: inactive

## C1=C\CC/C=C\CC/C=C\CC/1
[1]
  outcome: inactive
[2]
  outcome: inactive
[3]
  Potency: inactive
[4]
  outcome: inactive
[7]
  Potency: inactive
[5]
  outcome: inactive
[6]
  Potency: inactive

## CSc1ccc(C=O)cc1
[1]
  outcome: inactive
[2]
  outcome: inactive
[4]
  outcome: inactive
[5]
  outcome: inactive
[6]
  Potency: inactive

## C=C(C)C(=O)NCCCN(C)C
[1]
  outcome: inactive
[2]
  outcome: inactive
[3]
  Potency: inactive
[4]
  outcome: inactive
[7]
  Potency: inactive
[6]
  Potency: inactive

## OC1OC[C@@H](O)[C@H](O)[C@H]1O (some centres undefined)
[1]
  outcome: inactive
[2]
  outcome: inactive
[3]
  Potency: inactive
[4]
  outcome: inactive
[7]
  Potency: inactive
[6]
  Potency: inactive

## COC(C(=O)O)c1ccccc1 (centres undefined)
[1]
  outcome: inactive
[2]
  outcome: inactive
[3]
  Potency: inactive
[4]
  outcome: inactive
[7]
  Potency: inactive
[5]
  outcome: inactive
[6]
  Potency: inactive

## C1C2OC2C2C1C1CC2C2OC12 (centres undefined)
[1]
  outcome: inactive
[2]
  outcome: inactive
[4]
  outcome: inactive
[7]
  Potency: inactive
[5]
  outcome: inactive
[6]
  Potency: inactive
